Reference: PubChem BioAssay (NCATS)
Inconclusive results are not listed. Calls of active or inactive are those of the source. The call rests on the fitted dose curve; in most records, active means well fitted activation curve with a large enough effect in the main read-out, with a control signal flat (not every such curve was filed as active); inconclusive means small, poorly fitted or top-dose-only effect, or effect the other way, or a change in a side signal; inactive means flat fitted curve, though single readings scatter.

Target: 3',5'-cyclic-AMP phosphodiesterase 4B (Homo sapiens) (UniProt Q07343)
Sequence (Q07343 whole entry, looked up): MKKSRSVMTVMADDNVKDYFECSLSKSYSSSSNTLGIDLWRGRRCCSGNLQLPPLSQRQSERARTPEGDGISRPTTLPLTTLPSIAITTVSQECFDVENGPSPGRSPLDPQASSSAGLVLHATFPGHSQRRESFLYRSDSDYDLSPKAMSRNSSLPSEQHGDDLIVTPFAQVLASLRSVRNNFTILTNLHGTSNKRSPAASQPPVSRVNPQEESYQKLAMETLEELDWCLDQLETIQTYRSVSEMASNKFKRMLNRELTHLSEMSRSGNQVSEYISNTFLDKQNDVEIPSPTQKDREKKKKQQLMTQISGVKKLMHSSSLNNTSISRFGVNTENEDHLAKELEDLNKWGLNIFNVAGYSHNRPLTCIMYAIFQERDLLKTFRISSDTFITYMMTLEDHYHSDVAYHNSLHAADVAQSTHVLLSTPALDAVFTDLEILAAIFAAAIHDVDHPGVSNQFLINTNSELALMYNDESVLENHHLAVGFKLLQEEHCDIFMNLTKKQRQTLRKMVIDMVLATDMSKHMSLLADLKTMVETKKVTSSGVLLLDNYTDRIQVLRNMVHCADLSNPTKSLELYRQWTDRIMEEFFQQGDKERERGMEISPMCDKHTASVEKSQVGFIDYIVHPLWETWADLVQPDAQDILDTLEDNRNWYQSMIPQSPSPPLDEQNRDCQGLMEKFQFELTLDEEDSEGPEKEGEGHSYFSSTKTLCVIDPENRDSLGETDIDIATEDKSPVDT
Assay: qHTS Assay for Inhibitors of PDE-IV (AID 607); further: % of control where 0% means no effect
Settings: HEK293 ACTOne CNG channel cells, membrane potential fluorescence; series mostly up to 22.9 µM; activation (PDE inhibition): at the top concentration
Source text: NIH Chemical Genomics Center [NCGC]
NIH Molecular Libraries Screening Centers Network [MLSCN]
The cyclic nucleotide phosphodiesterases (PDEs) are proteins that catalyze hydrolysis of 3', 5'-cyclic nucleotides, such as cyclic adenosine monophosphate (cAMP) and cyclic guanosine monophosphate (cGMP), to their corresponding 5'-nucleotide monophosphates. These enzymes play an important role in controlling cellular concentrations of cyclic nucleotides and have a central role in a variety of intracellular signaling events. cAMP PDEs are emerging as a promising class of drug targets in asthma and cardiovascular disease therapeutic areas.
There are no commercially available cell-based screening assays for PDE inhibitors: currently biochemical assays are done using pure substrates (cAMP or cGMP) and purified recombinant PDE enzymes. As with other biochemical screens on intracellular targets, false positives and false negatives may result from issues involving cell membrane permeability, cellular metabolism, and the like.
Here we report the development of a cell-based screening assay for cAMP phosphodiesterase (PDE) inhibitors. The assay is based on the BD ACTOne# technology (BD Biosciences) which utilizes a modified cyclic nucleotide-gated channel (CNG) to monitor intracellular cAMP changes in live cells. The CNG channel is localized on the plasma membrane, and opens when the intracellular cAMP level increases, resulting in ion flux and cell membrane depolarization. The influx of cations through the CNG channel can be quantified using membrane potential (MP) dyes. We modified the BD ACTOne technology to allow the detection of PDE inhibitors, and performed an inhibitor screen for PDE-IV, which is expressed endogenously in HEK293 cells. We optimized this assay in homogeneous 1536-well plate assay format for high throughput screening.
NCGC Assay Protocol Summary:
The medium contained 10% FBS (Invitrogen), 2 mM L-glutamine, and 250 ug/ml G418 (Cellgro) and 1 ug/ml puromycin (Clontech). ACTOneTM parental cells (BD Biosciences) were maintained in the same medium without puromycin.
The activity of the CNG channel was measured by BD ACTOneTM membrane potential dye kit (BD Biosciences). Forskolin, a positive control for cAMP activation and RO 20-1724, a PDE inhibitor, were both purchased from Sigma and solublized in DMSO.
Sequence,Parameter,Value,Description
1,Reagent,3 uL,1000 cells/well 1536 TC treated Black plate
3,Compound,0.5 uL,Kalypsys dispense RO 20-1724 100 uM final [A]
4,Reagent,3 uL,BD membrane potential dye
6,Compound,23 nL,Final concentration was 0.7nM to 22.9uM
8,Detector,EX 535 / EM 590 [B],Envision
Footnotes: [A] The stock 2 mM RO 20-1724 PDE inhibitor was made in 10 % DMSO. Parental cell line received 10 uM forskolin + 100 uM RO. [B] Envsion settings: Bottom Excitation 535/20 nm top emission 590/20, gain of 150 and 5 flashes per well.
Keywords: PDE, PDE-IV, cytotoxicity, flourescence, MLSMR, MLSCN, NIH Roadmap, qHTS, NCGC

Activation (PDE inhibition), inactive:
O=C(O)C[C@@H](C(=O)O)c1ccccc1[N+](=O)[O-] -0.492%, O=C(O)c1c(-c2nccc3ccccc23)[nH]c(-c2ccccc2)c1S(=O)(=O)O 3.34%, CCOC(=O)c1c2c(n3ccccc13)C(=O)c1ccccc1C2=O 18.8%, CSc1nc(C)cc(Nc2ccc(O)c(CN3CCOCC3)c2)n1 2.48%, N#CC(C#N)=NNc1ccc2cn[nH]c2c1 2.08%, Cc1ccccc1N1CCN(S(=O)(=O)C[C@@]23CC[C@H](C[C@H]2NC(=O)[C@@H](N)CCS(C)(=O)=O)C3(C)C)CC1 9.78%, NC(=O)C/C=C\CC(N)=O 1.12%, C[C@@H](Cc1ccccc1)Nc1ncnc2c1ncn2[C@@H]1O[C@@H](CO)[C@H](O)[C@@H]1O -9.73%, CCN(CC)CC[n+]1ccc2c(C)c3[nH]c4ccc(O)cc4c3c(C)c2c1 -3.69%, O=C(O)C1(C(=O)O)CCN(S(=O)(=O)c2ccccc2)CC1 -3.22%, C/C(=N/O)[C@@H]1C[C@H](CC(=O)O)C1(C)C 6.65%, Cc1ccc(-[n+]2cc(=O)o[nH]2)cc1 7.16%, CC(C)(N=NC(C)(C)C1=NCCN1)C1=NCCN1 0.768%, Cc1ccc(CN2CCN(Cc3ccc(C)o3)[C@@H](C)C2)o1 -3.76%, COc1ccc2c(Cc3c4ccccc4cc4ccccc34)cncc2c1O 4.21%, O=C(O)CCNCC(=O)O 4.38%, CCCCC[C@@H](O)[C@@H]1C(=O)O[C@@H](C)[C@@H](O)\C=C/C=C\C=C/C=C\C=C(\C)[C@H](O)C[C@H](O)C[C@H](O)C[C@H](O)C[C@H](O)C[C@H](O)C[C@@H]1O 8.21%, S=C(Nc1ccc2c(c1)Cc1ccccc1-2)Nc1ccc2c(c1)Cc1ccccc1-2 -1.39%, CS[C@@H](CC(=O)O)C(=O)O 4.16%, OC[C@@H]1CCC[C@H](n2cnc3c(=S)nc[nH]c32)O1 -4.18%, Cc1ccccc1/C=C\C1=NCCN1 -8.04%, Cc1cc(C(C)(C)C)cc(CNC2CCCCC2)c1O 3.92%, O=C(O)C(=Cc1ccc(-c2ccccc2)cc1)C(=O)O 5.8%, Cc1ccc2nc(-c3ccc(NC(=O)c4ccc(N)cc4)c(S(=O)(=O)O)c3)sc2c1 5.49%, C(/C=C\c1ccccc1)=Nc1ccc2c(c1)Cc1ccccc1-2 6.87%, O=C(O)CCC(=O)c1ccc(Cl)cc1 5.99%, CCOC(=O)Cn1c(C(F)(F)F)nc2nc(Cl)c(Cl)nc21 -3.68%, CC1=CC(C)(C)Nc2ccc(CSc3ccccc3)cc21 -7.74%, N#CCCn1c(=O)c(-c2ccccc2)nc2cnc(Oc3ccccc3)nc21 -3.53%, C=C[C@]1(C)C[C@H](OC(=O)CO)[C@]2(C)C3C(=O)CC[C@]3(CC[C@H]2C)[C@H](C)[C@H]1O (stereo not given in full) -3.62%, OC[C@@H]1NC[C@@H](O)[C@@H](O)[C@H]1O 2.49%, O=C(O)c1cc2c(cc1S(=O)(=O)O)[C@H]1[C@@H]([C@H]3[C@H]2[C@@]2(Cl)C(Cl)=C(Cl)[C@]3(Cl)C2(Cl)Cl)[C@]2(Cl)C(Cl)=C(Cl)[C@@]1(Cl)C2(Cl)Cl 8.38%, O=C(O)/C=C\C(=O)Nc1ccccn1 7.03%, OCCN[C@@H]1c2cc(Cl)ccc2-c2c(Cl)cc(Cl)cc21 2.02%, CC(=O)/C(=N\N=C(N)N)c1ccccc1 1.47%, NC(=S)SCCC(=O)O -3.75%, CN(C)CCCN1c2ccccc2Sc2cnccc21 -4.5%, CCCC(c1cc(C(C)(C)C)c(O)cc1C)c1cc(C(C)(C)C)c(O)cc1C 15.5%, NNC(=O)[C@@H](O)[C@H](O)C(=O)NN -5.52%, C[C@@]12CCC(=O)C=C1CC[C@H]1[C@@H]2[C@@H](O)C[C@]2(C)[C@@H]1CC[C@@]2(O)C(=O)CO 7.38%
